The results in this text go back to PubChem BioAssay (EPA / NIEHS).

The source made the active and inactive calls. Rule for the calls: active = hit-call score of the fitted dose curve at least 0.9, where 1 is the maximum; inactive = score below 0.9.

In general, AC50 refers to the concentration giving half of the maximal activity seen.

Common to all, as to details: mRNA level, 48 h; actives raise or lower the signal
Read-out in assay [1]: Early growth response protein 1 (EGR1) transcription factor, EGR1 (gene 1958)
Briefly: LTEA_HepaRG_EGR1: Life Technologies and Expression Analysis (LTEA) Assay for Early growth response protein 1 (EGR1) transcription factor using HepaRG (AID 2283490). The method in brief:
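Read-out is EGR1 mRNA level by qRT-PCR, normalized to three housekeeping genes and analysed for gain or loss of signal against 0.5% DMSO. Source cells: human HepaRG, treated 48 h at up to 100 uM in half-log dilutions.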

Read-out in assay [2]: Ezrin (EZR), EZR (gene 7430)
Briefly: LTEA_HepaRG_EZR: Life Technologies and Expression Analysis (LTEA) Assay for Ezrin (EZR) using HepaRG (AID 2283491). The method in brief: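 HepaRG, 48 h chemical exposure, 8-pt half-log series from 100 uM, 0.5% DMSO vehicle, duplicates. Read-out: EZR mRNA by TaqMan qRT-PCR (Fluidigm array), housekeeping-normalized; bidirectional curve fit vs DMSO baseline.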

Read-out in assay [3]: CYP3A5 (gene 1577)
Briefly: LTEA_HepaRG_CYP3A5: Life Technologies and Expression Analysis (LTEA) Assay for CYP3A5 using HepaRG (AID 2283493). A digest of the protocol: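 HepaRG plated 48 h, switched to serum-free induction medium, chemicals added 48 h (max 100 uM, half-log, 0.5% DMSO). RNA isolated; CYP3A5 by TaqMan qRT-PCR. Gain/loss vs DMSO.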

Read-out in assay [4]: Fatty Acid-Binding Protein 1 (FABP1), FABP1 (gene 2168)
As to the kind of experiment: LTEA_HepaRG_FABP1: Life Technologies and Expression Analysis (LTEA) Assay for Fatty Acid-Binding Protein 1 (FABP1) using HepaRG (AID 2283494). A digest of the protocol:
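HepaRG, 48 h post-plating switched to serum-free induction medium, then dosed 48 h (duplicate, 8 pts, ≤100 uM, 0.5% DMSO). RNA → Fluidigm TaqMan qRT-PCR, FABP1 normed to ACTB/GAPDH/POLR2A. Bidirectional curve fit vs DMSO.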

Read-out in assay [5]: Cytochrome P450 4A22 (Homo sapiens) (UniProt Q5TCH4)
As to the kind of experiment: LTEA_HepaRG_CYP4A22: Life Technologies and Expression Analysis (LTEA) Assay for Cytochrome P450 4A22 (CYP4A22) using HepaRG (AID 2283495). A digest of the protocol: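 Differentiated HepaRG cells in serum-free induction medium exposed 48 h in duplicate to eight half-log concentrations up to 100 uM in 0.5% DMSO. CYP4A22 mRNA quantified by TaqMan qRT-PCR, normalized to ACTB, GAPDH and POLR2A; bidirectional fit versus DMSO.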

Read-out in assay [6]: Cytochrome P450 7A1 (Homo sapiens) (UniProt P22680)
Briefly: LTEA_HepaRG_CYP7A1: Life Technologies and Expression Analysis (LTEA) Assay for Cytochrome P450 7A1 (CYP7A1) using HepaRG (AID 2283496). The method in brief:
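HepaRG cells plated 48 h, then switched to serum-free induction medium and exposed in duplicate for 48 h to 8-point half-log series from 100 uM in 0.5% DMSO. CYP7A1 mRNA by qRT-PCR (TaqMan), normalized to ACTB/GAPDH/POLR2A; bidirectional fit versus DMSO.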

Read-out in assay [7]: Glutathione S-Transferase (GSTA2), GSTA2 (gene 2939)
As to the kind of experiment: LTEA_HepaRG_GSTA2: Life Technologies and Expression Analysis (LTEA) Assay for Glutathione S-Transferase (GSTA2) using HepaRG (AID 2283497). A digest of the protocol: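 HepaRG, 48 h dosing, 8-pt half-log CRC from 100 uM, 0.5% DMSO vehicle, n=2; RNA → Fluidigm TaqMan qRT-PCR; GSTA2 vs ACTB/GAPDH/POLR2A; gain/loss fit vs DMSO.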

Read-out in assay [8]: Glutamate-cysteine ligase catalytic (GCLC), GCLC (gene 2729)
Briefly: LTEA_HepaRG_GCLC: Life Technologies and Expression Analysis (LTEA) Assay for Glutamate-cysteine ligase catalytic (GCLC) using HepaRG (AID 2283498). The method in brief:
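Read-out is GCLC transcript level by Fluidigm-based TaqMan qRT-PCR, normalized to three housekeeping genes and fitted in both directions relative to 0.5% DMSO. Human HepaRG cells received chemicals for 48 h, up to 100 uM.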

Read-out in assay [9]: growth arrest and DNA damage 45 (GADD45G), GADD45G (gene 10912)
Briefly: LTEA_HepaRG_GADD45G: Life Technologies and Expression Analysis (LTEA) Assay for growth arrest and DNA damage 45 (GADD45G) using HepaRG (AID 2283499). The method in brief:
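Differentiated human HepaRG cells, 48 h post-plating, exposed 48 h in serum-free induction medium to 8 half-log concentrations (top 100 uM, 0.5% DMSO) in duplicate. GADD45G mRNA measured by Fluidigm TaqMan qRT-PCR, normalized to ACTB, GAPDH, POLR2A; bidirectional fit versus DMSO.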

Read-out in assay [10]: Glutamate-cysteine ligase regulatory (GCLM), GCLM (gene 2730)
Briefly: LTEA_HepaRG_GCLM: Life Technologies and Expression Analysis (LTEA) Assay for Glutamate-cysteine ligase regulatory (GCLM) using HepaRG (AID 2283500). The method in brief: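 Cells were plated, cultured 48 h, switched to serum-free induction medium, then dosed in duplicate for 48 h at eight half-log concentrations up to 100 uM. RNA was then profiled by qRT-PCR; gain or loss versus DMSO was fitted.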

Read-out in assay [11]: Glutathione S-transferase M3 (GSTM3), GSTM3 (gene 2947)
As to the kind of experiment: LTEA_HepaRG_GSTM3: Life Technologies and Expression Analysis (LTEA) Assay for Glutathione S-transferase M3 (GSTM3) using HepaRG (AID 2283501). The method in brief:
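Differentiated human HepaRG cells were exposed in duplicate for 48 h in serum-free induction medium, 8 points from 100 uM top in half-log steps, 0.5% DMSO. GSTM3 mRNA was measured by TaqMan qRT-PCR, normalized to ACTB, GAPDH and POLR2A; bidirectional fit versus DMSO.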

Read-out in assay [12]: Hypoxia-inducible factor 1-alpha (Homo sapiens) (UniProt Q16665)
Briefly: LTEA_HepaRG_HIF1A: Life Technologies and Expression Analysis (LTEA) Assay for Hypoxia-inducible factor 1 (HIF1A) Trancription factor using HepaRG (AID 2283503). A digest of the protocol: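 Differentiated HepaRG cells in serum-free induction medium exposed 48 h, in duplicate, to 8-point half-log series from 100 uM in 0.5% DMSO. HIF1A mRNA measured by TaqMan qRT-PCR, normalized to ACTB/GAPDH/POLR2A, fitted bidirectionally versus DMSO.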

Read-out in assay [13]: 3-Hydroxy-3-Methylglutaryl-CoA Synthase 2 (HMGCS2), HMGCS2 (gene 3158)
Briefly: LTEA_HepaRG_HMGCS2: Life Technologies and Expression Analysis (LTEA) Assay for 3-Hydroxy-3-Methylglutaryl-CoA Synthase 2 (HMGCS2) using HepaRG (AID 2283504). The method in brief: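 Human HepaRG cells in serum-free induction medium were exposed in duplicate for 48 h to 8-point half-log series from 100 uM top in 0.5% DMSO. HMGCS2 mRNA measured by TaqMan qRT-PCR, normalised to ACTB, GAPDH, POLR2A; bidirectional fit versus DMSO.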

Read-out in assay [14]: HGF (gene 3082)
Briefly: LTEA_HepaRG_HGF: Life Technologies and Expression Analysis (LTEA) Assay for Hepatocyte Growth Facto (HGF) using HepaRG (AID 2283505). A digest of the protocol:
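Differentiated HepaRG cells in serum-free induction medium exposed 48 h in duplicate, 8 half-log concentrations from 100 uM in 0.5% DMSO. HGF mRNA by qRT-PCR, normalised to ACTB, GAPDH, POLR2A; bidirectional fitting.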

Read-out in assay [15]: Insulin Like Growth Factor 1 (IGF1), IGF1 (gene 3479)
Briefly: LTEA_HepaRG_IGF1: Life Technologies and Expression Analysis (LTEA) Assay for Insulin Like Growth Factor 1 (IGF1) using HepaRG (AID 2283506). The method in brief:
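HepaRG, plated 48 h, then switched to serum-free induction media; test chemical 8-pt half-log from 100 uM (0.5% DMSO), duplicate, 48 h. Lysis in RLT, TaqMan qRT-PCR, norm. ACTB/GAPDH/POLR2A. Bidirectional fit vs DMSO.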

Read-out in assay [16]: Intercellular Adhesion Molecule 1 (ICAM1), ICAM1 (gene 3383)
Briefly: LTEA_HepaRG_ICAM1: Life Technologies and Expression Analysis (LTEA) Assay for Intercellular Adhesion Molecule 1 (ICAM1) using HepaRG (AID 2283507). A digest of the protocol: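 Differentiated human HepaRG cells in serum-free induction medium exposed 48 h in duplicate to 8 half-log concentrations (top 100 uM, 0.5% DMSO). ICAM1 mRNA quantified by TaqMan qRT-PCR, normalized to ACTB, GAPDH and POLR2A; bidirectional fitting versus DMSO.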

Read-out in assay [17]: Insulin-like growth factor-binding protein 1 (IGFBP1), IGFBP1 (gene 3484)
Briefly: LTEA_HepaRG_IGFBP1: Life Technologies and Expression Analysis (LTEA) Assay for Insulin-like growth factor-binding protein 1 (IGFBP1) using HepaRG (AID 2283508). The method in brief:
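HepaRG cells, plated 48 h then switched to serum-free induction medium, exposed in duplicate for 48 h to 8-point half-log series from 100 uM in 0.5% DMSO. mRNA measured by qRT-PCR, normalized to ACTB/GAPDH/POLR2A; bidirectional fit versus DMSO.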

Read-out in assay [18]: Interleukin 6 (IL6), IL6 (gene 3569)
As to the kind of experiment: LTEA_HepaRG_IL6: Life Technologies and Expression Analysis (LTEA) Assay for Interleukin 6 (IL6) using HepaRG (AID 2283509). The method in brief: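 HepaRG, ~100,000 cells/well, 48 h pre-culture; serum-free induction medium; cmpd 8-pt half-log from 100 uM, 0.5% DMSO, duplicate, 48 h. Lysis in RLT, TaqMan qRT-PCR; gain or loss vs DMSO.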

Read-out in assay [19]: Cytochrome P450 3A7 (Homo sapiens) (UniProt P24462)
As to the kind of experiment: LTEA_HepaRG_CYP3A7: Life Technologies and Expression Analysis (LTEA) Assay for CYP3A7 using HepaRG (AID 2283492). A digest of the protocol:
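Differentiated HepaRG cells in serum-free induction medium exposed 48 h in duplicate to 8-point half-log series from 100 uM top in 0.5% DMSO. CYP3A7 mRNA by qRT-PCR, normalized to ACTB/GAPDH/POLR2A, bidirectional fit versus DMSO.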

Sequence of Hypoxia-inducible factor 1-alpha (Homo sapiens) (Q16665 whole entry, looked up): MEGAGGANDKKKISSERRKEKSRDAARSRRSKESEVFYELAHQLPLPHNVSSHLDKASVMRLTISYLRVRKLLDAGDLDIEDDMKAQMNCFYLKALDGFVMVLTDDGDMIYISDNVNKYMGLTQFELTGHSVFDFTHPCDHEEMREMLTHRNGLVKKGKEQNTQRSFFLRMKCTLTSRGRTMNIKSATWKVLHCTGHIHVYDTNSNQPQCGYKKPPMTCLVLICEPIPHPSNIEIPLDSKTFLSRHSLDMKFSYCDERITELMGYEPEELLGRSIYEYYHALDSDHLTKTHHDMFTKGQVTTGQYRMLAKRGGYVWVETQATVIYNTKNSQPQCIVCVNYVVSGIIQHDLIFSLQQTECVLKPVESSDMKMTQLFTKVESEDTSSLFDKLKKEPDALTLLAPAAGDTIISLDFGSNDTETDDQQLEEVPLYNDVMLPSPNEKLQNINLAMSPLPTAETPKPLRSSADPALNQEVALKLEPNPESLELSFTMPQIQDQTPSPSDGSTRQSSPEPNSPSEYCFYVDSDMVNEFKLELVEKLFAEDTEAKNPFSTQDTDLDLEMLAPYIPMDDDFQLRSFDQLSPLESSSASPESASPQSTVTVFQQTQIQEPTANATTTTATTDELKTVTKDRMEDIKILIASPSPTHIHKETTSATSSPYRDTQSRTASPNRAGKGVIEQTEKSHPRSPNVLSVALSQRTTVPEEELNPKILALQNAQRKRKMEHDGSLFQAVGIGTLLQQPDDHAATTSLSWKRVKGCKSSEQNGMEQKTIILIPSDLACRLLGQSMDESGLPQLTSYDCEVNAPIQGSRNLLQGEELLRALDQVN
Sequence of Cytochrome P450 3A7 (Homo sapiens) (P24462 whole entry, looked up): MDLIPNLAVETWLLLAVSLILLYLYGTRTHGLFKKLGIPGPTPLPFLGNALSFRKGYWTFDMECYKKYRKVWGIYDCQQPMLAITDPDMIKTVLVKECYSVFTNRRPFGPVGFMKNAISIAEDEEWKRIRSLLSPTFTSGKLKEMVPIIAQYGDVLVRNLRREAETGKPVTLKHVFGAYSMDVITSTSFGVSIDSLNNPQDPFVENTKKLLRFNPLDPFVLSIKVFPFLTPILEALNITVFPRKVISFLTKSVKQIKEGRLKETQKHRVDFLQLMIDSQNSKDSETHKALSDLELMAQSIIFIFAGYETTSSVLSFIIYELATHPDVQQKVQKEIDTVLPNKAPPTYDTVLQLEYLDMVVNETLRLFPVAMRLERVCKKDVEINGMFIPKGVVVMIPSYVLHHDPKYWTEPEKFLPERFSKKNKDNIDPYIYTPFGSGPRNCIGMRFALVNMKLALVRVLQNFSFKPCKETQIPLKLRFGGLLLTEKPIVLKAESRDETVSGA

In the case of `CC(C)=CC1C(C(=O)OCc2coc(Cc3ccccc3)c2)C1(C)C` (stereo unspecified), the compound was classed as inactive in assay [1], in assay [2], in [3], in [4], in assay [5] and in assay [6]. Besides, the compound was called inactive in [7], in [8], in [9], in assay [10], in assay [11] and in [12]. Moreover, the compound was classed as inactive in assay [13], in assay [14], in assay [15], in [16], in assay [17] and in [18].

Consider `CCSC(=O)N1CCCCCC1`, for which the compound was classed as inactive in assay [1], in assay [2], in [19], in assay [3], in assay [4] and in [5]. Further, the outcome in assay [6], in assay [7], in assay [8], in [9], in assay [10] and in assay [11] was inactive. Further, the call in [12], in assay [13], in assay [14], in assay [15], in [16] and in assay [17] was inactive. For the same compound, the compound was classed as inactive in [18].

For the compound `CCCCOCN(C(=O)CCl)c1c(CC)cccc1CC`, the compound was called inactive in [1], in assay [2], in assay [19], in assay [3], in assay [4] and in assay [5]. In addition, the outcome in assay [6], in assay [7], in [8], in assay [9], in assay [10] and in [11] was inactive. Also, the call in assay [12], in [13], in assay [14], in [16], in [17] and in [18] was inactive. Besides, the AC50 in assay [15] is 50 µM (active).
